# Test results as given in PubChem BioAssay (NCI).
# This is part of a sample that, as a whole, favours compounds with a hit. Of some 83,000 tested, about 20% had one in any assay.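 Percent growth is the endpoint: 0 to 100 indicates growth inhibition (40 means 60% inhibition), 0 means no net growth, and negative values indicate cell death.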 Active and inactive are the calls of the source. How the source made its calls: active means growth percent below 10; inactive means the rest.
# Tested on: K-562 leukemia
# Test: NCI-60 one-dose screen, 48 h (100 = growth as untreated, 0 = no growth, -100 = all killed)
# Conditions: 10 µM unless noted
row,SMILES,growth
1,CCOC(=O)c1ccc2c(c1)nc(-c1ccccc1)n2C1CCCCC1,73.1% (inactive)
2,CC(=O)N1N=C(c2ccc(C(F)(F)F)c(F)c2)CC1c1[nH]c(C)c(C(=O)NCC(F)(F)F)c1C (stereo not given),97.6% (inactive)
3,O=C(CN1C(=O)S/C(=C\c2ccccc2)C1=O)Nc1ncc(Cc2ccccc2Cl)s1,97.3% (inactive)
4,COc1cc(OCc2cccc(Br)c2C)cc(OC)c1C=O,67% (inactive)
5,COc1cc(NS(=O)(=O)c2ccc(-c3cnc(C4CC4)o3)cc2)ccc1F,12.2% (inactive)
6,COC1=CC(c2ccc[nH]2)=N/C1=C\c1[nH]c(C)c(CC(=O)OCc2ccccc2)c1CCC(=O)OCc1ccccc1,-11.3% (active)
7,Clc1cccc(Nc2ncnc3ccc(-c4cnc5[nH]ccc5c4)cc23)c1,62.1% (inactive)
8,COc1cc2ncnc(Nc3ccc(F)c(Cl)c3)c2cc1OCC(=O)N1CCN(c2ccccc2)CC1,85.2% (inactive)
9,O=C1Nc2ccccc2/C1=C/c1nc2ccccc2c(=O)[nH]1,86.2% (inactive)
10,CNc1nnc2n(-c3ccccc3)c(=O)c3cnn(-c4ccccc4)c3n12,85.7% (inactive)
11,C=C1C(=O)O[C@H]2[C@H]1CC/C(COC(=O)c1cc3ccccc3s1)=C\CC[C@@]1(C)O[C@@H]21,2.38% (active)

# Tested on: MALME-3M melanoma
# Test: as above
# Conditions: 10 µM unless noted
row,SMILES,growth
1,O=C(Nc1ccccc1)Nc1ncnc2c1ncn2-c1ccc(Cl)cc1,71.9% (inactive)
2,CC(C)c1ccc(C(=O)Nc2nc3ccc(O)c(CN(C)C)c3s2)cc1,71.4% (inactive)
3,Cc1ccc(Nn2c(SCC(=O)Nc3nc(-c4ccccc4)cs3)nc(C)c2C)cc1,92% (inactive)
4,N#CC(C#N)N=Nc1ccc(Br)cc1,12.1% (inactive)
5,CCN1C(=S)N(c2ccccc2)C2C1NN=c1s/c(=C3\C(=O)N(C(C)C)c4ccccc43)c(=O)n12 (stereo not given),60.7% (inactive)
6,CSc1nc2ccccc2cc1/C=[N+](\[O-])c1ccccc1,46.1% (inactive)
7,CN1CCN(c2cc(Nc3cc(C4CC4)[nH]n3)nc(Nc3ccc(CC(=O)NCc4cccc(F)c4)cc3)n2)CC1,34.7% (inactive)
8,C=CCN=c1sc2c(n1NC(=O)c1cc3ccc1CCc1ccc(cc1)CC3)C(=O)c1ccccc1C2=O,-88.6% (active)
9,Cn1cc(-c2csc(-c3cn(C(=O)OC(C)(C)C)c4ccc(Br)cc34)n2)c2ccnc(Cl)c21,36.6% (inactive)
10,CSc1oc(C)nc1[P+](c1ccccc1)(c1ccccc1)c1ccccc1,76.1% (inactive)
11,C=C1C(=O)O[C@H]2[C@H]1CC/C(Cn1cc(-c3ccccc3)nn1)=C\CC[C@@]1(C)O[C@@H]21,-46.2% (active)
12,O=S(=O)(c1ccccc1)n1cc2c(c1)-c1nc(Nc3ncccn3)sc1CC2,50.3% (inactive)
13,Cc1[nH]c(C(=O)Nc2ccccc2OC2CCNCC2)c(Cl)c1Cl,-49.5% (active)
14,COc1ccc(-c2cc(-c3ccc(Cl)cc3)c(C#N)c(=O)n2Cc2ccc(C(=O)Nc3ccccc3N)cc2)cc1,74.1% (inactive)
15,O=C(CN1CCCCC1)Nc1nc(-c2cc3ccccc3oc2=O)cs1,103% (inactive)
16,Oc1ccc(Cl)cc1/C=N\NC(=S)N/N=C/c1cc(Cl)ccc1O,23.4% (inactive)
17,COC12C=C/C(=C(/C(=O)OCc3ccncn3)C(=O)CCCCCCCCC3(OC)C=C/C(=C(/C(=O)OCc4ccncn4)C(=O)CCCCCCCC1)O3)O2,-54.3% (active)
18,COc1ccc2c(c1)N(CCO)C1=C(C(=O)OC1)C2c1cccc(F)c1 (stereo not given),55.7% (inactive)
19,CC(=O)Oc1ccc(/C(=C(\C)c2ccc(Cl)cc2)c2ccc(OCCN3CCCCC3)cc2)cc1,-6.44% (active)
20,O=C(N(c1ccccc1)c1ccccc1)n1cc(I)c2nc(Cl)nc(Cl)c21,73.4% (inactive)

row,SMILES,growth
1,N#Cc1nc(-c2ccccc2)oc1S(=O)(=O)N1CCN(c2ccccc2)CC1,90.1% (inactive)
2,Cc1ccc(NC(=O)c2sc3nc(C)c(Br)c(C)c3c2N)cc1,53.8% (inactive)
3,O=C(CN1C(=O)S/C(=C\C(Cl)=C\c2ccccc2)C1=O)NCCc1ccc(O)cc1,52.1% (inactive)
4,O=C(/C=C/c1cn(-c2ccccc2)nc1-c1ccc(Cl)cc1)c1ccc(F)cc1,87.5% (inactive)
5,CCOC(=O)c1c(NC(=O)c2cccc(C(F)(F)F)c2)sc2c(CN(C)C)c(O)ccc12,-38.5% (active)
6,N#Cc1c(-c2ccccc2)cc(-c2ccc(Nc3nc(Nc4ccc(Cl)cc4)nc(Nc4ccc(Cl)cc4)n3)cc2)nc1N,-68.1% (active)
7,O=C(/C=C/c1cccs1)Nc1ncc(Cc2ccccc2F)s1,40.5% (inactive)
8,O=S(=O)(Nc1cc(Cl)ccc1Cl)c1ccc(-c2cnc(C3CC3)o2)cc1,55.7% (inactive)
9,CCOC(=O)c1ccc2c(c1)nc(-c1ccccc1)n2C1CCCCC1,112% (inactive)
10,CC(=O)N1N=C(c2ccc(C(F)(F)F)c(F)c2)CC1c1[nH]c(C)c(C(=O)NCC(F)(F)F)c1C (stereo not given),43.5% (inactive)
11,O=C(CN1C(=O)S/C(=C\c2ccccc2)C1=O)Nc1ncc(Cc2ccccc2Cl)s1,104% (inactive)
12,COc1cc(OCc2cccc(Br)c2C)cc(OC)c1C=O,114% (inactive)
13,COc1cc(NS(=O)(=O)c2ccc(-c3cnc(C4CC4)o3)cc2)ccc1F,55.8% (inactive)
14,COC1=CC(c2ccc[nH]2)=N/C1=C\c1[nH]c(C)c(CC(=O)OCc2ccccc2)c1CCC(=O)OCc1ccccc1,-62.1% (active)
15,Clc1cccc(Nc2ncnc3ccc(-c4cnc5[nH]ccc5c4)cc23)c1,82.9% (inactive)
16,COc1cc2ncnc(Nc3ccc(F)c(Cl)c3)c2cc1OCC(=O)N1CCN(c2ccccc2)CC1,96.3% (inactive)
17,O=C1Nc2ccccc2/C1=C/c1nc2ccccc2c(=O)[nH]1,92.8% (inactive)
18,CNc1nnc2n(-c3ccccc3)c(=O)c3cnn(-c4ccccc4)c3n12,131% (inactive)
19,C=C1C(=O)O[C@H]2[C@H]1CC/C(COC(=O)c1cc3ccccc3s1)=C\CC[C@@]1(C)O[C@@H]21,-67.2% (active)
